Inconclusive results are not listed. Calls of active or inactive are those of the source. The call rests on the fitted dose curve; in most records, active means well fitted curve in the direction sought with a large enough effect; inconclusive means small, poorly fitted or top-dose-only effect, or another doubt; inactive means no such curve, though single readings can be large; an effect the other way counts as inactive or inconclusive.
Experiments:
[1] = HPAF-II Cancer Cell Toxicity qHTS against the NCATS CANVASS Library (AID 1347346); further: nearly all actives have a fitted effect of over 55% in size
Method in brief: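 Cytotoxicity read-out was CellTiter-Glo luminescence after 72 h at 37 degrees C exposure of HPAF-II cells (1000/well) to compounds in an 11-point titration.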

[2] = UWB1.289 Cancer Cell Toxicity qHTS against the NCATS CANVASS Library (AID 1347347); further: nearly all actives have a fitted effect of over 60% in size
Excerpt: (§1) Natural products and their derivatives continue to be wellsprings of nascent therapeutic potential. However, many laboratories have limited resources for biological evaluation, leaving their previously isolated or synthesized compounds largely or completely untested. To address this issue, the Canvass library of natural products was assembled (https://tripod.nih.gov/canvass), in collaboration with academic and industry researchers, for quantitative high-throughput screening (qHTS) across a diverse set of cell-based and biochemical assays. The pure (>85% purity by liquid chromatography/mass spectrometry [LC/MS]) Canvass library of 346 natural products were submitted by 45 academic laboratories and companies around the world. […] The library was formatted into 1536-well plates and evaluated in 50 qHTS (in an 11-pnt concentration series) bioassays with broad scope of disease-relevant mechanisms. The resulting data set from 50 different assays was then systematically analyzed to identify overall trends and specific natural products with interesting biological activities. […]
(§2) Cancer Cell Toxicity protocol for cell lines COV-362, OV-KATE, OV-SAHO, UWB1.289, UWB1.289-WTBRCA1, HEK-293, HPAF-II, Panc-1005, SW1088, or U-118MG. […] Luminescence signal was acquired via the ViewLux plate reader (PerkinElmer) using a clear filter, 2 second exposure and 2x binning settings.

[3] = OV-SAHO Cancer Cell Toxicity qHTS against the NCATS CANVASS Library (AID 1347348); further: nearly all actives have a fitted effect of over 55% in size
Method in brief: (§3)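 Quantitative HTS format: an 11-concentration series was applied to 1000 cells/well following a 4-hour attachment. Cultures ran 72 hours before ATP luminescence detection by CellTiter-Glo.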

[4] = Panc-1005 Cancer Cell Toxicity qHTS against the NCATS CANVASS Library (AID 1347349); further: nearly all actives have a fitted effect of over 60% in size
Excerpt: as §1, §2

[5] = SW1088 Cancer Cell Toxicity qHTS against the NCATS CANVASS Library (AID 1347350); details: SW1088 viability, CellTiter-Glo luminescence, 72 h; at 38.3 µM (top of the series); further: nearly all actives have a fitted effect of over 75% in size
Method in brief: as §3

[6] = U-118MG Cancer Cell Toxicity qHTS against the NCATS CANVASS Library (AID 1347351)
Method in brief: as §3

[7] = COV-362 Cancer Cell Toxicity qHTS against the NCATS CANVASS Library (AID 1347352)
Excerpt: as §1
(§4) Cancer Cell Toxicity COV-362, OV-KATE, OV-SAHO, UWB1.289, UWB1.289-WTBRCA1, HEK-293, HPAF-II, Panc-1005, SW1088, and U-118MG-screen protocol. […] Luminescence signal was acquired via the ViewLux plate reader (PerkinElmer) using a clear filter, 2 second exposure and 2x binning settings.

[8] = A2780 Cisplatin Sensitive Ovarian Cancer Cell Toxicity qHTS against the NCATS CANVASS Library (AID 1347353); details: A2780 ovarian cancer viability, ATPLite luminescence, 72 h; at 46.1 µM (top of the series); further: nearly all actives have a fitted effect of over 60% in size
Method in brief: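 Cisplatin-sensitive A2780 ovarian cells (750/well) received compound in 11 concentrations, and were incubated 72 h at 37 °C. ATP content was measured by ATPLite luminescence; bortezomib served as control.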

[9] = UWB1.289-WTBRCA1 Cancer Cell Toxicity qHTS against the NCATS CANVASS Library (AID 1347354); details: UWB1.289-WTBRCA1 viability, CellTiter-Glo luminescence, 72 h; at 38.3 µM (top of the series)
Excerpt: as §1, §4

[10] = HEK-293 Cancer Cell Toxicity qHTS against the NCATS CANVASS Library (AID 1347355); details: HEK-293 viability, CellTiter-Glo luminescence, 72 h; at 46.1 µM (top of the series); further: nearly all actives have a fitted effect of over 65% in size
Excerpt: as §1, §4

Measured: outcome

CN1CCC[C@@H]1c1cccnc1
inactive: [1] | [2] | [3] | [4] | [5] | [6] | [7] | [8] | [9] | [10]
